Results on 35 compounds are retold here after PubChem BioAssay.

The nature of the assay: JC-1 mitochondrial potential readout, lung cancer cells – cell-based, A549, JC-1 fluorescence, basal, 24 h, 100 nL, profiling panel (AID 1138).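 Further: A549 lung adenocarcinoma cells under basal conditions with no added stimulus; test concentration not given here.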 The following applies: higher = more signal.
As to `COC(=O)c1c2oc(c1C(=O)OC)C(=O)N(Cc1ccccc1)Cc1cn(nn1)C[C@H](Cc1ccccc1)NC(=O)N[C@H](CO)CC2`, the z-score turned out to be 0.534.

Consider `O=C1O[C@H](c2ccccc2)[C@H](c2ccccc2)N2[C@H]1[C@@H](C(=O)Nc1nc3ccccc3s1)[C@]1(C(=O)Nc3ccc(C#CC4(O)CCCCCC4)cc31)[C@H]2c1ccccc1OCCO`, for which the z-score was -2.19.

`O=C1O[C@@H](c2ccccc2)[C@@H](c2ccccc2)N2[C@@H](c3ccccc3OCCO)[C@]3(C(=O)Nc4ccc(C#CCCO)cc43)[C@@H](C(=O)N3CCCCCCC3)[C@H]12` returned a z-score of 0.163.

The compound `CC(C)N1CC=CC23O[C@@H]4C=CCOC(=O)[C@@H]4[C@H]2C(=O)N(CCCO)[C@@H]3C1=O` (stereo not given in full) registered a z-score of -0.384.

`COc1ccc([Si](C)(C)[C@@H]2[C@@H](CC(=O)N(CCO)Cc3ccccc3)O[C@]3(C(=O)N(Cc4cccc(N5CCOC5=O)c4)c4ccccc43)[C@H]2C)cc1` displayed a z-score of -0.154.

As to `COC(=O)[C@@]1(Cc2ccc(F)cc2)[C@H]2c3cc(C(=O)N4CCCC4)n(CCN4CNCC4=O)c3C[C@H]2CN1C(=O)c1ccccc1`, the z-score was -1.6.

The compound `C=C[C@@H](COC(C)=O)N(C(=O)OC(C)(C)C)S(=O)(=O)c1ccc(Br)cc1` showed a z-score of 0.307.

In turn, `CN(C)C(=O)[C@]1(CCS(=O)(=O)c2ccccc2)N=C(c2ccc(OCCCO)cc2)O[C@@H]1c1ccccc1N=[N+]=[N-]` displayed a z-score of 1.08.

`O=C1NC(=O)C2C1C=CC(C(O)c1ccco1)N2Nc1ccccn1` (stereo not given) showed a z-score of -0.109.

In the case of `C=CC[C@]1(C(=O)NCCN2CCOCC2)N=C(c2ccc(OCCCO)cc2)O[C@H]1c1ccccc1CN=[N+]=[N-]`, the z-score was determined as 2.52.

The compound `CCOC(=O)C[C@H]1[C@H](OC(=O)c2ccccc2-c2ccccc2)[C@@H](NC(=O)c2ccc(-c3ccccc3)cc2)c2cc(OCCCO)ccc2N1C(=O)c1ccc2ccccc2n1` had a z-score of 0.687.

`CCCC[C@@H](O)C1=C(COc2ccccc2)C[C@H]2C(=O)N(C)C(=O)[C@H]2[C@H]1CO` yielded a z-score of 0.708.

`COCCOC(=O)N1C(=O)[C@@]2(c3cc(C#Cc4ccc(OC)cc4)ccc31)[C@H](C(=O)Nc1nc3ccccc3s1)[C@H]1C(=O)O[C@H](c3ccccc3)[C@H](c3ccccc3)N1[C@@H]2c1ccc(O)cc1` yielded a z-score of -2.26.

As for `COC1OC[C@]2(C)[C@H]3C4=C(CN2C(=O)OC(C)(C)C)[C@H](C)C(CO)C(CO)C4CC[C@@H]13` (stereo not given in full), the z-score turned out to be 2.03.

`COCCCNC(=O)[C@]1(CCS(=O)(=O)c2ccccc2)N=C(c2ccc(OCCCO)cc2)O[C@@H]1c1ccccc1N=[N+]=[N-]` gave a z-score of 0.789.

The compound `CCCNC(=O)[C@@]1(c2ccc([N+](=O)[O-])cc2)CC(=O)N(C2CCCCC2)[C@@H]1c1ccc(CO)cc1` yielded a z-score of 1.34.

Compound `[N-]=[N+]=NCc1ccccc1C[C@@]1(C(=O)N2CCOCC2)N=C(c2ccc(OCCCO)cc2)O[C@@H]1c1ccccc1` displayed a z-score of -0.667.

`NC(N)=NCCCn1cc(CNC(=O)[C@@H](N)Cc2ccccc2)nn1` gave a z-score of -0.55.

As to `COC(=O)[C@@]1(Cc2ccc(OC)cc2)[C@H]2c3cc(C(=O)N(C)C)n(CCO)c3C[C@H]2CN1C(=O)c1ccccc1`, the z-score turned out to be 0.782.

`COCCCNC(=O)[C@@]1(Cc2ccccc2CN=[N+]=[N-])N=C(c2ccc(OCCCO)cc2)O[C@H]1c1ccccc1` gave a z-score of -0.0671.

Turning to `C=C[C@@H](OC)[C@H](OC(=O)Nc1ccc(SC)cc1)c1ccc(O)c(F)c1`, the z-score was -1.47.

Turning to `CCCCCCCCCCC(O)C1C=CC2C(=O)N(C)C(=O)C2N1Nc1ccc([N+](=O)[O-])cc1[N+](=O)[O-]` (stereo not given), the z-score worked out at 1.68.

`O=C(NCc1ccccc1)[C@@H]1c2ccccc2C(=O)N(Cc2ccccc2C(F)(F)F)[C@H]1c1ccc(CO)cc1` came in with a z-score of 1.86.

`COCCOC(=O)N1C(=O)[C@@]2(c3cc(C#CCCO)ccc31)[C@H](C(=O)Nc1nc3ccccc3s1)[C@H]1C(=O)O[C@H](c3ccccc3)[C@H](c3ccccc3)N1[C@@H]2c1ccccc1OCCO`: the z-score was -2.25.

In the case of `COCCOC(=O)N1C(=O)[C@@]2(c3cc(C#CCC(C(=O)OC)C(=O)OC)ccc31)[C@H](C(=O)N1CCc3cc(OC)c(OC)cc3C1)[C@H]1C(=O)O[C@H](c3ccccc3)[C@H](c3ccccc3)N1[C@@H]2c1ccc(OCCO)cc1`, the z-score is -1.04.

`COc1ccc(CCNC(=O)[C@@]2(Sc3ccc(C)cc3)CC(=O)N(C3Cc4ccccc4C3)[C@@H]2c2ccc(CO)cc2)cc1` had a z-score of 0.927.

As for `CC1=C([C@H](O)CCc2ccccc2)[C@H](CO)[C@@H]2C(=O)N(C)C(=O)[C@@H]2C1`, the z-score stood at 1.48.

In the case of `COc1ccccc1CN1C(=O)c2ccccc2[C@@]2(Cc3ccccc3N(CC(F)(F)F)C2=O)[C@@H]1c1ccc(CO)cc1`, the z-score was -0.0896.

For `CC(C)(C)OC(=O)CC[C@]1(C(=O)NCc2ccccc2)N=C(c2ccc(OCCCO)cc2)O[C@H]1c1ccccc1CN=[N+]=[N-]`, the z-score turned out to be 2.45.

On to `O=C(NCC(F)(F)F)[C@@H]1c2ccccc2C(=O)N(Cc2ccc(OC(F)(F)F)cc2)[C@H]1c1ccc(CO)cc1`, for which the z-score was determined as 0.845.

For the compound `COc1ccc([Si](C)(C)[C@H]2[C@H](CCn3cc([C@H](O)c4ccccc4)nn3)O[C@@]3(C(=O)N(Cc4ccc(N5C(=O)c6cccc7cccc5c67)cc4)c4ccccc43)[C@@H]2C)cc1`, the z-score was found to be 2.81.

`CCCCCCc1nc(C2CC2)cc2c1[Si](C(C)C)(C(C)C)O[C@H]2c1ccccc1`: the z-score was -0.911.

`COc1cc2c(cc1OC)CN(C(=O)[C@@H]1[C@H]3C(=O)O[C@H](c4ccccc4)[C@H](c4ccccc4)N3[C@H](c3ccc(OCCO)cc3)[C@@]13C(=O)Nc1ccccc13)CC2` came in with a z-score of -0.957.

As for `CCOC(=O)C[C@H]1[C@H](OC(=O)c2ccc(C(=O)c3ccccc3)cc2)[C@@H](NC(=O)Cc2ccc(OC)cc2)c2cc(OCCCO)ccc2N1C(=O)c1ccccc1`, the z-score was determined as 1.14.

In turn, `Cc1cc(C)c(C(O)C2C=CC3C(=O)NC(=O)C3N2Nc2ccc(Cl)cc2Cl)c(C)c1` (stereo not given) returned a z-score of -0.318.
